{"source": "PubChem BioAssay", "note": "A number with no mark means an inactive call.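 How the source made its calls: active means viability increase at or above a cutoff of the median across tested compounds plus 3 SD (cut at about 8.5% in these data, passing the limit was not always enough); inconclusive means some gains above the cutoff, reason not given; inactive means the rest.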", "data": [{"test": "doxorubicin toxicity protection in MRP-1 cells – H69AR cells, CellTiter-Glo, duplicate, MRP-1 activator project, pilot screen (AID 807);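 further: compound pretreatment 18-22 h then 72 h combined with doxorubicin; 0% = doxorubicin alone and 100% = vehicle without doxorubicin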", "details": "H69AR viability with doxorubicin, CellTiter-Glo luminescence; at 10 µM; stronger effect = higher value", "units": {"viability increase": "%"}, "values": [{"smiles": "COc1ccc(NC(=O)N(Cc2ccc(C)cc2)Cc2ccccn2)c(OC)c1", "viability increase": -1.9}, {"smiles": "COc1cc(C(=O)N2CCN(C(=O)C(Cc3cc(C)ccc3C)NC(C)=O)CC2)cc(OC)c1OC", "note": "(stereo not given)", "viability increase": -2.13}, {"smiles": "O=C1C2CCCN2C(c2ccc(F)cc2)N1c1cccc(Cl)c1", "note": "(stereo not given)", "viability increase": -0.91}, {"smiles": "COc1cccc(NC(=O)c2ccncc2)c1", "viability increase": -3.81}, {"smiles": "CC(=O)Nc1cc(-c2nn3c(C)nnc3s2)ccc1C", "viability increase": -0.1}, {"smiles": "O=C1CC(c2ccccc2)CC(O)=C1C=NCCN1CCNCC1", "note": "(stereo not given)", "viability increase": 1.22}, {"smiles": "O=C(NCc1ccc2c(c1)OCO2)c1cnc2n(c1=O)CCS2", "viability increase": -0.06}, {"smiles": "COc1ccc(OC)c(CCNC(=O)C2CCN(c3nnc(-n4cccc4)s3)CC2)c1", "viability increase": -4.48}, {"smiles": "COc1ccc(OCCSc2ncnc3nc[nH]c23)cc1", "viability increase": -3.5}, {"smiles": "CC(CCc1ccco1)NC(=O)Cn1nc(Cc2ccncc2)c2ccccc2c1=O", "note": "(stereo not given)", "viability increase": -4.14}, {"smiles": "Cc1oc(-c2ccc(Cl)cc2)nc1CN1CCCC(C(=O)N2CCN(C(=O)c3ccco3)CC2)C1", "note": "(stereo not given)", "viability increase": -4.07}, {"smiles": "O=C(CC1(O)C(=O)Nc2ccccc21)c1ccccc1", "note": "(stereo not given)", "viability increase": -3.28}, {"smiles": "c1cc(-c2nnc3n2CCC3)[nH]n1", "viability increase": -2.22}, {"smiles": "Cc1ccnc(SCCn2c(N3CCCCC3)nc3c2c(=O)[nH]c(=O)n3C)n1", "viability increase": 0.17}, {"smiles": "CC(C)(C)c1ccc(OCC(=O)N2CCN(C=O)CC2)cc1", "viability increase": -2.64}, {"smiles": "CCC(C)(c1ccc(C(=O)OC)s1)c1ccc(C(=O)OC)s1", "viability increase": 1.15}, {"smiles": "CCOC(=O)N1CCC(NC(=O)CSCc2nc(-c3sccc3C)oc2C)CC1", "viability increase": -1.24}, {"smiles": "CCc1cccc(Nc2cc(C)nc3ncnn23)c1", "viability increase": -0.66}, {"smiles": "CC(=O)CCS(=O)(=O)c1ccc(C)c(C)c1", "viability increase": -6.33}, {"smiles": "N=c1n(CCOc2ccccc2)c2ccccc2n1CCN1CCOCC1", "viability increase": -3.52}, {"smiles": "COc1cccc2c(=O)c(C/C=C(/C)Cl)c(C)[nH]c12", "viability increase": -2.38}, {"smiles": "COC(=O)C(C(=O)OC)C(C(=O)OC)C(C(=O)OC)C(=O)OC", "viability increase": -1.54}, {"smiles": "CC1CCCCN1c1nnc(NC(=O)Cn2c(=O)oc3ccccc32)s1", "note": "(stereo not given)", "viability increase": -1.54}, {"smiles": "COc1cccc(-c2nnc(NC(=O)C3CCCCC3)o2)c1", "viability increase": -3.8}, {"smiles": "COC(=O)c1ccsc1NC(=O)C1COc2ccccc2O1", "note": "(stereo not given)", "viability increase": -1.07}, {"smiles": "Cc1cccc(Nc2ncnc3nc[nH]c23)c1C", "viability increase": -1.75}, {"smiles": "O=C(CCc1ccccc1)N1CCN(CCO)CC1", "viability increase": 0.6}, {"smiles": "CN1CCCN(Cc2ccccc2C(F)(F)F)CC1", "viability increase": -1.78}, {"smiles": "CC(=O)Nc1ccc(-c2cc(NC(C)=O)n(-c3ccccc3)n2)cc1", "viability increase": -1.76}, {"smiles": "CCCCCn1c(CCNC(=O)c2cccs2)nc2ccccc21", "viability increase": -2.25}, {"smiles": "Cc1ccc2ccc(S(=O)(=O)n3nc(C)cc3C)cc2c1", "viability increase": -1.12}, {"smiles": "CCOC(=O)Cc1csc(NC(=O)CN2C(=O)c3ccccc3S2(=O)=O)n1", "viability increase": -2.2}, {"smiles": "O=C(NCc1ccccn1)c1ccc2ccccc2n1", "viability increase": -1.47}, {"smiles": "CCCc1ccc(Oc2c(-c3ccc(O)c(C)c3O)n[nH]c2C)cc1", "viability increase": -2.16}, {"smiles": "COc1ccc(C(CNC(=O)C2CC(=O)N(Cc3ccc(C)cc3)C2)N(C)C)cc1", "note": "(stereo not given)", "viability increase": -0.21}, {"smiles": "CN(Cc1ccco1)C(=O)C(Cc1ccccc1)NS(=O)(=O)c1ccc2c(c1)CCC(=O)N2", "note": "(stereo not given)", "viability increase": -4.4}, {"smiles": "O=C(O)C1CCCCC1C(=O)NCc1cn2ccccc2n1", "note": "(stereo not given)", "viability increase": -1.38}, {"smiles": "CCN1CCN(CC(=O)Nc2ccccc2)C(=O)C1=O", "viability increase": 0.2}, {"smiles": "Nc1c(S(=O)(=O)c2ccccc2)c2nc3ccccc3nc2n1Cc1ccco1", "viability increase": -3.97}, {"smiles": "Cc1nc2ccccc2c2oc(C(=O)N3CCc4ccccc43)cc12", "viability increase": -0.71}]}]}
